We go through 40 molecules from PubChem BioAssay (NCI).

SMILES strings stand for the structures. Where “and” joins values, the source holds several entries; their conditions need not be identical. Identical values can stand only once. About 83,000 compounds went through this panel and 20% of them were active in at least one assay; those are over-represented in the sample as a whole.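 Cells were grown in 96-well plates and exposed to the test compound at a single concentration for 48 hours; results are reported as percent growth, with values below 10 considered active.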 Calls of active or inactive are those of the source.

The test system of the assay is MDA-MB-468 breast. The assay is described as follows: NCI-60 one-dose screen, 48 h (100 = growth as untreated, 0 = no growth, -100 = all killed). To be noted: 10 µM unless noted.
As for `CC1C2CCC(C2)C1COCCOCCO` (stereo not given), the growth is 102% (inactive). `COC(=O)[C@]12CC[C@@H](C)[C@H](C)[C@@H]1C1=CC[C@@H]3[C@@]4(C)C(C=O)=C[C@@](C)(COC(=O)c5ccco5)[C@@H]4[C@H](O)C[C@@]3(C)[C@]1(C)CC2`: the growth was -12.1% (active). Consider `CN1C(=O)N(C)C2C1NN=c1s/c(=C\c3cccnc3)c(=O)n12` (stereo not given), for which the growth was 58.1% (inactive). For `CCOc1cccc(C2CC(=O)Nc3cc4c(cc32)OCO4)c1` (stereo not given), the growth is 34.2% (inactive). The value for `CC(=O)/C(=C/c1ccc(Br)cc1)C(=O)c1ccccc1` was 92.3% (inactive). With `S=c1[nH]c2cc(Cl)ccc2s1`, the growth is 108% (inactive).

`Clc1ccc2[nH]cc(-c3cncn3CCc3ccccc3)c2c1`: the growth was 7.96% (active). In the case of `COC(=O)[C@H](C)NC(=O)[C@@H](OC)[C@@H]1Cc2cc3cc(OC4CC(OC5CC(O)C(O)C(C)O5)C(O)C(C)O4)c(C)c(O)c3c(O)c2C(=O)[C@H]1OC1CC(OC2CC(OC3CC(C)(O)C(O)C(C)O3)C(O)C(C)O2)C(O)C(C)O1` (stereo not given in full), the growth was -36.2% (active). As to `CCCCCCCNC(=O)CCCNc1ncnc2c1ncn2-c1cccc(C(C)O)c1` (stereo not given), the growth is 59.7% (inactive). On to `CCN(CC)CCCC(C)Nc1c(-c2ccccc2)cnc2cc(Cl)ccc12` (stereo not given), for which the growth was 44.4% (inactive). In the case of `CCOC(=O)c1cc(C(=O)c2ccc(Cl)cc2)n2ccc(-c3cc[n+](CC(=O)c4ccc(OC)cc4)cc3)cc12`, the growth was 70.7% (inactive).

Take `N=C(N)SCc1cccc2c(CSC(=N)N)cccc12`: the growth was 108% (inactive).

Take `CCCCn1c(-c2ccc(C(=O)O/N=C(\N)c3ccc4c(c3)OCO4)cc2)nc(-c2ccccc2)c1-c1ccccc1`: the growth was 73.8% (inactive). Turning to `Clc1ccc(COc2ccc(Nc3ncnc4onc(-c5ccccc5)c34)cc2)cc1`, the growth is 78.5% (inactive). On to `CC1CCCc2sc3nc(NNC(=O)c4cnccn4)n(-c4ccccc4)c(=O)c3c21` (stereo not given), for which the growth is -31.8% (active) and -42.9% (active). The value for `CNC(=O)c1cc(-c2ccc(NC(=O)Nc3ccc(N4CCOCC4)c(C(F)(F)F)c3)cc2)nc2cccnc12` was 29% (inactive); that for `C=C1C(=O)O[C@@H]2C[C@@H](C)/C=C\C(=O)[C@](C)(OC(C)=O)C[C@H](OC(=O)/C(C)=C\C)[C@@H]12` was -59.1% (active). In the case of `COc1cc(-c2nn(-c3cccc(NC(=O)NCCNS(=O)(=O)c4ccc(Cl)cc4)c3)cc2-c2ccncc2)ccc1Cl`, the growth is -35.8% (active). With `NC(=O)c1cnc(Nc2cccc(N)c2)nc1NCCCNC(=O)C1CCC1`, the growth was 52.9% (inactive). As for `Nc1ncc(-c2ccc3ncnc(Nc4cncc(Cl)c4)c3c2)cn1`, the growth was 7.6% (active). The value for `O=C(O)C(=Cc1c2ccccc2cc2ccccc12)C(=O)O` was 116% (inactive); that for `O=C1/C=C/[C@@H](O)[C@@H]2C[C@@H](O)C[C@H]2/C=C/CCC[C@H](CCc2cccc3ccccc23)O1` was -32.4% (active). Take `COc1cccc(/C=N\NC(=O)c2ccncc2)c1O`: the growth is 64.4% (inactive). As for `CNC(=O)c1cc(Oc2cccc3nc(NC(=O)Nc4cc(C(F)(F)F)ccc4Cl)ccc23)ccn1`, the growth was 111% (inactive). For the molecule `Cc1cc(Nc2cc(N3CCN(C)CC3)nc(/C=C/c3ccccc3)n2)n[nH]1`, the growth was -17.8% (active). Consider `CCCCCCCCCCCCSC(=NC)NC`, for which the growth is -9.65% (active) and 32.3% (inactive). Turning to `O=CN1N=C(c2cccc(Nc3ccnc4cc(Cl)ccc34)c2)CC1c1ccccc1` (stereo not given), the growth was 13% (inactive). On to `CN(c1ccc(Cl)cc1)S(=O)(=O)c1ccc(-c2cnc(C3CC3)o2)cc1`, for which the growth was 22.7% (inactive). As to `C=CC(=O)N[C@H](Cc1ccc(-c2cc(Cl)cc(Cl)c2)cc1)[C@H](O)[C@@H](O)C(=O)O`, the growth was 85.5% (inactive). The value for `Cc1[nH]n(C(=S)Nc2nc3cc(Cl)c(F)cc3s2)c(=O)c1N=Nc1ccc(F)c(Cl)c1` was 114% (inactive); that for `ON=C1CCCCCCCC1` was 102% (inactive) and 107% (inactive); that for `C=C(C)[C@@H]1CC[C@]2(COC(C)=O)CC[C@]3(C)[C@H](CC[C@@H]4[C@@]5(C)CCCN(C(C)=O)C(C)(C)[C@@H]5CC[C@]43C)[C@@H]12` was -49.5% (active). For `COC(=O)C1=C(C(=O)ON)C2C=CC1(C(Cc1ccccc1)Nc1ccccc1)O2` (stereo not given), the growth was -45% (active).

As to `CCNc1nc(O)c(/C=C2\C=Nc3ncccc32)s1`, the growth is -34.7% (active).

In the case of `C=C(C)[C@@H]1CC[C@]2(C(=O)NNC(=O)c3cccnc3)CC[C@]3(C)[C@H](CC[C@@H]4[C@@]5(C)CCCNC(C)(C)[C@@H]5CC[C@]43C)[C@@H]12`, the growth is 79.8% (inactive). The value for `NC(=S)N/N=C/c1ccc(N)cc1` was 106% (inactive); that for `O=[N+]([O-])c1cc(Br)cc2c1[nH]c1ccc(Br)cc12` was 70.3% (inactive); that for `COc1ccc(OC)c(NC(=O)c2sc3nc4c(cc3c2N)C(=O)CCC4)c1` was 37.5% (inactive). Consider `Cn1cc(-c2ccc3nc(-c4ccc(CC(=O)Nc5cc(C(C)(C)C)no5)cc4)cnc3c2)cn1`, for which the growth was 14.8% [30 µM] (inactive). `CCN(CCO)CC(=O)c1cc(Cl)cc(Cl)c1Cl`: the growth is 110% (inactive).
